# Results published in PubChem BioAssay.
# Calls of active or inactive are those of the source.
# What was measured:
# Albumin (Bos taurus) = Albumin (Bos taurus) (UniProt P02769); experiment: bovine serum albumin binders on microarray, profiling panel, artefact control for SMM control protein annotation, biochemical, small-molecule microarray, Alexa647 label, 635/667 nm fluorescence (AID 1118); settings: BSA-A647 binding, fluorescence 635 nm, higher = more signal;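 note: score merges 667 nm emission intensity and signal-to-noise per printed compound spot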
# [1] = small-molecule microarray binders of probe aXIP, primary screen, biochemical, NeuroSMM set, 635/667 nm fluorescence (AID 1119); settings: higher = more signal, called active from +8 up or from −8 down;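 note: probe is the protein aXip251-270 applied at 1 µg/mL to compound-printed slides; binding of probe to printed compounds measured as 667 nm fluorescence plus signal to noise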
# [2] = small-molecule binders of probe aNOTCH3, primary screen, biochemical, small-molecule microarray, 635/667 nm fluorescence (AID 1120); settings: higher = more signal;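 note: probe is a biotin-tagged antibody raised against NOTCH3 rather than NOTCH3 protein; score merges spot fluorescence near 667 nm with spot signal to noise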
# [3] = small-molecule binders of probe aNOTCH2, primary screen, biochemical, small-molecule microarray, 635/667 nm fluorescence (AID 1121); settings: higher = more signal;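 note: score merges feature fluorescence read at 667 nm with its signal to noise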
# [4] = biological target: Carbonic anhydrase 2 (Homo sapiens) (UniProt P00918); experiment: CAII small-molecule binders, profiling panel, biochemical, small-molecule microarray, Alexa647-labelled CAII (AID 1122); settings: CAII-A647 binding fluorescence, higher = more signal
# [5] = COS7 lysate on small-molecule microarray, probe aHis, 635 nm (AID 1123); settings: COS7 cell lysate, fluorescence, higher = more signal;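 note: z-score combines 667nm fluorescence intensity with signal-to-noise per printed compound spot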
# [6] = compound binding in COS7 lysate, probe aLAP1, primary screen, cell lysate, small-molecule microarray (AID 1124); settings: probe aLAP1, fluorescence, higher = more signal;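 note: lysate comes from COS7 cells expressing LAP1 and is applied at 0.3 µg/mL; score merges spot fluorescence near 667 nm with signal-to-noise over triplicate slides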
# Sam68 (KHDRBS1) = experiment: Sam68 small-molecule binders, primary screen, biochemical, small-molecule microarray, 635 nm fluorescence (AID 1125); settings: small-molecule microarray binding, higher = more signal;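 note: score merges 667 nm channel intensity with signal to noise over triplicate slides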
# [7] = tested on: Chordin-like protein 2 (CHRDL2); experiment: CHRDL2 small-molecule binders, primary screen, biochemical, small-molecule microarray, 635 nm fluorescence (AID 1126); settings: small-molecule microarray binding, fluorescence 635 nm; higher = more signal;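 note: printed compound slides probed with Chrdl2 protein at 4 µg/mL for 1 h at 4 C; score merges 667 nm emission intensity with signal to noise over three replicate slides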
# [8] = biological target: Concanavalin-A (Canavalia ensiformis) (UniProt P02866); experiment: ConA small-molecule binders, primary screen, artefact control for SMM control protein annotation, biochemical, small-molecule microarray, Alexa647 label, 635 nm (AID 1127); settings: ConA-A647 binding fluorescence, higher = more signal;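 note: z combines 667 nm emission intensity with signal-to-noise across three replicate slides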
# [9] = anti-His antibody binders, primary screen, artefact control for SMM control protein annotation, biochemical, small-molecule microarray, 635 nm fluorescence (AID 1128); settings: anti-His Alexa647 antibody binding, higher = more signal;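 note: score merges feature fluorescence with signal-to-noise for each printed compound spot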
# [10] = tested on: Human papillomavirus type 1a E7 protein (residues 1-88); experiment: HPV1a E7 small-molecule binders, primary screen, biochemical, small-molecule microarray, residues 1-88, 635 nm (AID 1129); settings: small-molecule microarray binding, fluorescence 635 nm; higher = more signal
# [11] = biological target: Focal adhesion kinase 1 (Homo sapiens) (UniProt Q05397); experiment: small-molecule microarray binders of FAK, primary screen, biochemical, 635/667 nm fluorescence, BSA, DTT (AID 1130); settings: PTK2 binding, 635 nm fluorescence, higher = more signal;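 note: composite of spot emission at 667 nm and signal to noise over triplicate slides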
# [12] = tested on: Fibrinogen (Alexa647-labelled); experiment: fibrinogen binders on compound microarrays, profiling panel, artefact control for SMM control-protein annotation, biochemical, small-molecule microarray, 635/667 nm fluorescence (AID 1131); settings: fibrinogen-A647 binding fluorescence, higher = more signal;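 note: z-score merges 667 nm fluorescence with per-spot signal-to-noise over triplicate slides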
# [13] = biological target: Follistatin (Homo sapiens) (UniProt P19883); experiment: follistatin binders on small-molecule microarrays, primary screen, biochemical, small-molecule microarray, 635/667 nm fluorescence (AID 1132); settings: FST binding, 635 nm fluorescence, higher = more signal
# [14] = biological target: Fibroblast growth factor 2 (Homo sapiens) (UniProt P09038); experiment: FGF2 binders on small-molecule microarrays, primary screen, biochemical, small-molecule microarray, 635/667 nm fluorescence (AID 1133); settings: small-molecule microarray binding, FGF2, fluorescence 635/667; higher = more signal
# [15] = mitochondrial membrane potential change in A549 cells, profiling panel, cell-based, JC-1 fluorescence, basal, 24 h, 100 nL (AID 1138); settings: higher = more signal;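 note: A549 lung adenocarcinoma cells under basal conditions with no added stimulus; test concentration not given here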
# Lefty1 = Lefty1 binders on small-molecule microarrays, primary screen, biochemical, small-molecule microarray, 635/667 nm fluorescence (AID 1139); settings: small-molecule microarray binding, fluorescence 635/667; higher = more signal
# [16] = tested on: wheat germ agglutinin (Triticum aestivum), Alexa647-labelled; experiment: wheat germ agglutinin binders on compound microarrays, profiling panel, artefact control for SMM control-protein annotation, biochemical, small-molecule microarray, 635/667 nm fluorescence (AID 1140); settings: WGA-A647 binding, 635 nm fluorescence, higher = more signal;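 note: score merges 667 nm feature emission with signal to noise over triplicate slides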
# [17] = biological target: Luciferin 4-monooxygenase (Photinus pyralis) (UniProt P08659); experiment: firefly luciferase enzyme inhibitors, primary screen, biochemical, luminescence, purified enzyme, 2006 set (AID 1141); settings: SteadyGlo luminescence, 30 min, higher = more signal, called active from +8 up or from −8 down;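 note: cell-free assay with purified firefly luciferase at 100 ng per well in PBS; test concentration not given here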
# Sequence of Luciferin 4-monooxygenase (Photinus pyralis) (P08659 whole entry, looked up): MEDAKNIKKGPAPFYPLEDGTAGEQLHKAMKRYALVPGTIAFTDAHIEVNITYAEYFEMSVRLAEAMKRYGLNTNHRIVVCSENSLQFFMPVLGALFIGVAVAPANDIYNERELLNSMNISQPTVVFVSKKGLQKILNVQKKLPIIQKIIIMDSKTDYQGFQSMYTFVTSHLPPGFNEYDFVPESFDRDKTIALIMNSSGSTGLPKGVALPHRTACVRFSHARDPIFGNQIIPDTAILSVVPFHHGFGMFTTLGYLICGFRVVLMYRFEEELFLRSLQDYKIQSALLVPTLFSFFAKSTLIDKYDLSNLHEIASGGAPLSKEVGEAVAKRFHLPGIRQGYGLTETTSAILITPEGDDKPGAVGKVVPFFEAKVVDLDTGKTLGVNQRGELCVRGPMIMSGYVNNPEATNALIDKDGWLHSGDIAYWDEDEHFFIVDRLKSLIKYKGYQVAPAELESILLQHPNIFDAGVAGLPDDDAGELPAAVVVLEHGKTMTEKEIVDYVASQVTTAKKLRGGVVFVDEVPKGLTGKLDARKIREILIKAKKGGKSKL
# Sequence of Focal adhesion kinase 1 (Homo sapiens) (Q05397 whole entry, looked up): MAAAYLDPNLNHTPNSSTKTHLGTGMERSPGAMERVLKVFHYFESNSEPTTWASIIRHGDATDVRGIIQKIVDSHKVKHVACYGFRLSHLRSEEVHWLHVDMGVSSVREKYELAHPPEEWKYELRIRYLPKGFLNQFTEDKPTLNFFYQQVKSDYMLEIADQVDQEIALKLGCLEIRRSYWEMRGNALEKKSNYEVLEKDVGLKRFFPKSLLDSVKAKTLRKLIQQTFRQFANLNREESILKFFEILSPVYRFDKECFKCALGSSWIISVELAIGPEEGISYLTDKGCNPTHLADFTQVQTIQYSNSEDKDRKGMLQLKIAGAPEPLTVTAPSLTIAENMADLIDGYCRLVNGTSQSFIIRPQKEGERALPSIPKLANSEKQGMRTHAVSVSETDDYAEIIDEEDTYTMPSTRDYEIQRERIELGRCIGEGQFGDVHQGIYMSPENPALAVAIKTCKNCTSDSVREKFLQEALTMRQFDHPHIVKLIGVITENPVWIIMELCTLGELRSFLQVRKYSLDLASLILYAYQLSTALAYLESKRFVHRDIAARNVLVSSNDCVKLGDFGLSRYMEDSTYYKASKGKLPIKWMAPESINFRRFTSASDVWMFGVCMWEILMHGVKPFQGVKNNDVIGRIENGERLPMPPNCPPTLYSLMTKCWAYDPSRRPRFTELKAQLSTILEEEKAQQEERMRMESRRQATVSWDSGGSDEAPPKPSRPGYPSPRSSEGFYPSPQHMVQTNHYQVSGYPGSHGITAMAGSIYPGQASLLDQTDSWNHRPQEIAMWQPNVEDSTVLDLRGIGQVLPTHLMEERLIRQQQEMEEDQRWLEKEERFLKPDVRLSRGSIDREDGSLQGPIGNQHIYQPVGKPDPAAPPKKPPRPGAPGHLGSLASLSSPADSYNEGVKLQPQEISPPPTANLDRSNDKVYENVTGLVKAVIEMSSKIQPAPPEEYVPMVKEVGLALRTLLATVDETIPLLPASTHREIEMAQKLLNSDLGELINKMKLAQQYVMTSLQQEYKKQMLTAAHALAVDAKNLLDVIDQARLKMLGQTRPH
# Sequence of Fibroblast growth factor 2 (Homo sapiens) (P09038 whole entry, looked up): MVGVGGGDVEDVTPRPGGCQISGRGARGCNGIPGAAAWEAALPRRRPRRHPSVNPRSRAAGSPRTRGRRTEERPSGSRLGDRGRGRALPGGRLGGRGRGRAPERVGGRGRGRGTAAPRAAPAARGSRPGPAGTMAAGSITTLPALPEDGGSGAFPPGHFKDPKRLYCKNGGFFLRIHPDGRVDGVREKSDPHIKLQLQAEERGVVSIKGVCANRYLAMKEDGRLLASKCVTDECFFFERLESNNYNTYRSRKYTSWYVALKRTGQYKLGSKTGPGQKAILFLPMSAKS
# Sequence of Albumin (Bos taurus) (P02769 whole entry, looked up): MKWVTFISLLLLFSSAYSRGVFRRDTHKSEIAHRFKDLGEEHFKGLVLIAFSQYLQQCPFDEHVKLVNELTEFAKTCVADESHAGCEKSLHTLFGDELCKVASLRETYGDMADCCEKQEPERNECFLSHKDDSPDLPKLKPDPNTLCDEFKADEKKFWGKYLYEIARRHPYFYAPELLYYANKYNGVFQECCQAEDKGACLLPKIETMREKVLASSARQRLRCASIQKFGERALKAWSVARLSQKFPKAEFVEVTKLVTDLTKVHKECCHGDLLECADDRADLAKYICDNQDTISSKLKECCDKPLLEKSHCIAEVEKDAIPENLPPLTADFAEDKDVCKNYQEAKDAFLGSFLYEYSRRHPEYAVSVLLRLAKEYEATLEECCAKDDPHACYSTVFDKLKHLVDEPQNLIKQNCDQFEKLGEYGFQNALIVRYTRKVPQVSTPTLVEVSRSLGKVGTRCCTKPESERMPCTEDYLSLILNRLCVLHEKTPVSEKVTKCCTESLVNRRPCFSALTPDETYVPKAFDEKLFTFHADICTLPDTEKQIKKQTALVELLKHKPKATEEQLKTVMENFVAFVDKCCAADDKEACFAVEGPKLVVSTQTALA
# Sequence of Follistatin (Homo sapiens) (P19883 whole entry, looked up): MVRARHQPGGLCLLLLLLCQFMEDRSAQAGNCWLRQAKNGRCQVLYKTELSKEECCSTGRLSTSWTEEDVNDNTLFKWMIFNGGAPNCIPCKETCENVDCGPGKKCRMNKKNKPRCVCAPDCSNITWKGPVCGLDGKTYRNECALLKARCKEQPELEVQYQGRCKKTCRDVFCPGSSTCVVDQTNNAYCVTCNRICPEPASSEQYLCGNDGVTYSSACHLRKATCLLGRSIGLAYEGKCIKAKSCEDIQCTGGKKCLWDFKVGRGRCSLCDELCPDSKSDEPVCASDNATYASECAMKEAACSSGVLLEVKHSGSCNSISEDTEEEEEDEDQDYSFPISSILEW
# Sequence of Concanavalin-A (Canavalia ensiformis) (P02866 whole entry, looked up): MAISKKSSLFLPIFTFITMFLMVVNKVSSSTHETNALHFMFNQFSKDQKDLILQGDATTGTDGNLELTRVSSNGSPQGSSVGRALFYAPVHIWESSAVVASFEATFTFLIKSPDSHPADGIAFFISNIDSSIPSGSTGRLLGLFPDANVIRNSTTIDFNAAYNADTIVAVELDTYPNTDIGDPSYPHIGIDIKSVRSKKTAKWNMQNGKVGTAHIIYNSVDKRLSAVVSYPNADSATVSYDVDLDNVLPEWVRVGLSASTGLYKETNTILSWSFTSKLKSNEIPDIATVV
Compound,composite z-score (Albumin (Bos taurus)),composite Z-score [1],composite z-score [2],composite z-score [3],composite z-score [4],composite z-score [5],composite z-score [6],composite z-score (Sam68 (KHDRBS1)),composite z-score [7],composite z-score [8],composite z-score [9],composite z-score [10],composite z-score [11],composite z-score [12],composite z-score [13],composite z-score [14],z-score [15],composite z-score (Lefty1),composite z-score [16],z-score [17]
COC(=O)[C@H](C)NC(=O)CCC1CC(OC(=O)NCc2ccc3c(c2)OCO3)CC2(CCCC(COC(=O)NCCC(C)C)O2)O1 (stereo not given in full),0.492,-0.436 (inactive),0.0488,-0.114,0.226,0.891,-0.308,1.31,0.0784,0.0667,0.363,0.63,0.73,0.87,0.831,0.531,-0.822,1.25,0.0551,0.977 (inactive)
C#CCCCON=C1C[C@@H](O)[C@@H](O)[C@@H]2[C@@H]3C(=O)N(C[C@@H]4CCCO4)C(=O)[C@@H]3CC[C@@H]12,0.211,-0.294 (inactive),-0.047,-0.0614,0.406,0.31,0.221,0.254,0.264,0.842,0.265,0.439,-0.14,0.527,0.378,0.222,0.441,0.554,0.553,-0.106 (inactive)
CCOC(=O)[C@H](Cc1ccccc1)NC(=O)CCC1CC(OC(=O)NCc2ccc3c(c2)OCO3)CC2(CCCC(COC(=O)NCCCN3CCCC3=O)O2)O1 (stereo not given in full),0.613,0.581 (inactive),-0.0204,-0.179,0.454,1.27,0.334,1.32,0.329,1.1,0.556,0.959,0.28,0.87,0.72,0.537,0.232,0.428,0.305,1.12 (inactive)
COC(=O)[C@H](C)NC(=O)CCC1CC(OC(=O)NCc2cccc3ccccc23)CC2(CCCC(COC(=O)NCc3ccccc3)O2)O1 (stereo not given in full),-0.0725,0.142 (inactive),0.062,-0.104,0.288,0.763,-0.206,1.26,0.7,0.984,0.432,0.976,0.388,0.893,0.729,0.846,-0.139,1.17,0.22,1.09 (inactive)
CCOC(=O)CCN1C(=O)[C@H]2[C@H]3[C@H](O)[C@H](O)CC(=NOCC=C(C)CCC=C(C)C)[C@H]3CC[C@H]2C1=O,-0.269,-0.113 (inactive),0.179,-0.167,-0.276,-0.405,-0.192,0.458,-0.178,0.116,-1.12,-0.251,-0.0341,-0.161,-0.975,0.404,0.64,-0.893,-0.503,0.0499 (inactive)
O=C(NN=C1C[C@@H](O)[C@@H](O)[C@@H]2[C@@H]3C(=O)N(c4ccc(F)cc4F)C(=O)[C@@H]3CC[C@H]12)OCc1ccccc1,0.87,-0.525 (inactive),0.11,-0.0958,0.477,0.98,-0.27,0.959,0.161,0.411,0.746,0.76,0.0097,0.501,0.28,0.0684,-0.63,0.331,0.114,0.934 (inactive)
